# Measurements as given in PubChem BioAssay (Tox21).
# Calls of active or inactive are those of the source. Entries that show only a call come without a potency. Unless noted, calls follow the shape of the dose curve; as a rule, active = well fitted curve in the direction sought with a large enough effect in the repeat runs; inconclusive = weak or mixed curves; inactive = no such curve, though single readings can be large; an effect the other way counts as inactive or inconclusive.
# How the values were obtained:
# [1] = qHTS assay to test for compound auto fluorescence at 535 nm (green) in HEK293 cells (AID 720680)
# [2] = qHTS assay to test for compound auto fluorescence at 460 nm (blue) in HEK293 cell free culture (AID 720681)
# In short: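 Blue fluorescence (Ex 405/Em 460 nm, triamterene-equivalent) was read immediately after pin transfer of compound or DMSO into medium (DMEM, 10% FBS) without cells.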
# [3] = qHTS assay to test for compound auto fluorescence at 535 nm (green) in HEK293 cell free culture (AID 720682)
# In short: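 Each library compound, or DMSO control, is added by pintool to medium alone, comprising DMEM and 10% FBS. Emission at 535 nm following 485 nm excitation is quantified against fluorescein.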
# [4] = qHTS assay to test for compound auto fluorescence at 590 nm (red) in HEK293 cell free culture (AID 720683)
# In short: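 Red-channel autofluorescence of compounds in culture medium (DMEM, 10% FBS), no cells, measured at 540/590 nm. Rose Bengal sodium is the reference fluorophore for equivalence.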
# [5] = qHTS assay to test for compound auto fluorescence at 590 nm (red) in HepG2 cell free culture (AID 720684)
# In short: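 Plate contents were MEM with 10% FBS plus test compound or DMSO, no cells. Fluorescence was recorded with 540 nm excitation and 590 nm emission.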
# [6] = qHTS assay to test for compound auto fluorescence at 460 nm (blue) in HepG2 cell free culture (AID 720685)
# In short: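 Compound (23 nL) or DMSO pinned into cell-free MEM with 10% FBS; blue fluorescence read at 405/460 nm excitation/emission, expressed as auto-fluorescence equivalency to triamterene.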
# [7] = qHTS assay to test for compound auto fluorescence at 535 nm (green) in HepG2 cell free culture (AID 720686)
# [8] = qHTS assay to test for compound auto fluorescence at 460 nm (blue) in HepG2 cells (AID 720687)
# In short: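 Blue-channel autofluorescence (Ex/Em 405/460 nm, triamterene-equivalent) was measured after 1 hr compound exposure at 37 C, 5% CO2. Cells were HepG2, plated overnight at 37 C in MEM plus 10% FBS.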
# [9] = molecular target: Glucocorticoid receptor (Homo sapiens) (UniProt P04150); experiment: qHTS assay to identify small molecule agonists of the glucocorticoid receptor (GR) signaling pathway (AID 720691; active = well fitted activation curve with a large enough effect in the signal ratio in the repeat runs, not every such curve was filed as active; inconclusive = weak or mixed curves, or effect the other way; inactive = no such curve, though single readings can be large or run the other way; the % refers to the signal ratio; also: potency is read from the fitted curve at half-maximal effect); conditions: GR-bla HeLa, beta-lactamase reporter ratio, 18 h; activation: at 62.4 µM (top of the series)
# In short: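 GR-bla HeLa cells carrying a GRE-driven beta-lactamase reporter, exposed to compounds for 18 h at 37 C. Reporter activation read as fluorescence after 2 h with LiveBLAzer B/G FRET substrate at room temperature.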
# [10] = molecular target: Glucocorticoid receptor (Homo sapiens) (UniProt P04150); experiment: qHTS assay to identify small molecule antagonists of the glucocorticoid receptor (GR) signaling pathway (AID 720692; active = well fitted inhibition curve with a large enough effect in the signal ratio in the repeat runs, not every such curve was filed as active; inconclusive = weak or mixed curves, or effect the other way; inactive = no such curve, though single readings can be large or run the other way; the % refers to the signal ratio; also: potency is read from the fitted curve at half-maximal effect)
# In short: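 GR-bla HeLa cells carrying a GRE-driven beta-lactamase reporter received compound after 4 h plating, then dexamethasone (5 nM final). After 18 h at 37C, the FRET substrate was loaded for 2 h at room temperature and fluorescence read.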
# [11] = qHTS assay to identify small molecule antagonists of the glucocorticoid receptor (GR) signaling pathway - cell viability counter screen (AID 720693); also: nearly all actives have a fitted effect of over 55% in size; also: potency is read from the fitted curve at half-maximal effect
# [12] = qHTS assay for identifying genotoxic compounds that show differential cytotoxicity against isogenic chicken DT40 cell lines with known DNA damage response pathways - Rad54/Ku70 mutant cell line (AID 743015); also: nearly all actives have a fitted effect of over 60% in size; also: potency is read from the fitted curve at half-maximal effect
# [13] = qHTS assay to identify small molecule antagonists of the androgen receptor (AR) signaling pathway - cell viability counter screen (AID 743033; also: nearly all actives have a fitted effect of over 45% in size)
# [14] = qHTS assay to identify small molecule antagonists of the androgen receptor (AR) signaling pathway using the MDA cell line - cell viability counter screen (AID 743041; also: nearly all actives have a fitted effect of over 45% in size; also: potency is read from the fitted curve at half-maximal effect)
# In short: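 R1881-driven MDA-kb2 AR-luc cells, 3,000/well, were dosed with library compounds for 16 h; cell health came from CellTiter-Fluor fluorescence in the reporter wells.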
# [15] = qHTS assay for identifying genotoxic compounds that show differential cytotoxicity against isogenic chicken DT40 cell lines with known DNA damage response pathways - wild type cell line (AID 743012); also: nearly all actives have a fitted effect of over 60% in size; also: potency is read from the fitted curve at half-maximal effect
# In short: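 Wild-type DT40 cells (300/well) exposed to compounds for 40 hours at 37 C/5% CO2. Viability read by CellTiter-Glo luminescence after 30 min at room temperature.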
# [16] = qHTS assay for identifying genotoxic compounds that show differential cytotoxicity against isogenic chicken DT40 cell lines with known DNA damage response pathways - Rev3 mutant cell line (AID 743014); also: nearly all actives have a fitted effect of over 55% in size; also: potency is read from the fitted curve at half-maximal effect
# [17] = molecular target: Androgen receptor (Homo sapiens) (UniProt P10275); experiment: qHTS assay to identify small molecule antagonists of the androgen receptor (AR) signaling pathway (AID 743035; active = well fitted inhibition curve with a large enough effect in the signal ratio in the repeat runs, not every such curve was filed as active; inconclusive = weak or mixed curves, or effect the other way; inactive = no such curve, though single readings can be large or run the other way; the % refers to the signal ratio; also: potency is read from the fitted curve at half-maximal effect)
# In short: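 HEK293 cells stably carrying UAS-beta-lactamase reporter, 2,000/well, given compounds plus R1881 agonist and incubated 16 h at 37C. LiveBLAzer B/G FRET substrate then added for 2 h at room temperature before fluorescence reading.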
# [18] = molecular target: Androgen receptor (Homo sapiens) (UniProt P10275); experiment: qHTS assay to identify small molecule agonists of the androgen receptor (AR) signaling pathway (AID 743036; active = well fitted activation curve with a large enough effect in the signal ratio in the repeat runs, with a control signal flat, not every such curve was filed as active; inconclusive = weak or mixed curves, or effect the other way; inactive = no such curve, though single readings can be large or run the other way; the % refers to the signal ratio)
# In short: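 Following a 4 h settling period, AR-UAS-bla HEK293 cells were dosed with compounds for 16 h at 37C. A 2 h room-temperature incubation with LiveBLAzer B/G FRET substrate preceded the fluorescence measurement.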
# [19] = molecular target: Androgen receptor (Homo sapiens) (UniProt P10275); experiment: qHTS assay to identify small molecule agonists of the androgen receptor (AR) signaling pathway using the MDA cell line (AID 743040; also: nearly all actives have a fitted effect of over 20% in size)
# In short: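 After a 5 h incubation at 37C and 0% CO2, MDA-kb2 reporter cells were dosed with compounds in DMSO and kept 16 h under the same conditions. Luciferase activity was then read as luminescence with ONE-Glo.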
# [20] = molecular target: Androgen receptor (Homo sapiens) (UniProt P10275); experiment: qHTS assay to identify small molecule antagonists of the androgen receptor (AR) signaling pathway using the MDA cell line (AID 743042; also: nearly all actives have a fitted effect of over 55% in size)
# In short: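 Antagonist mode: compounds plus R1881 agonist added to MDA-kb2 AR-luc cells, incubated 16 h at 37C. Luciferase reporter luminescence quantified, with multiplexed CellTiter-Fluor readout for cell viability.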
# Androgen receptor (Homo sapiens), sequence (P10275 whole entry, looked up): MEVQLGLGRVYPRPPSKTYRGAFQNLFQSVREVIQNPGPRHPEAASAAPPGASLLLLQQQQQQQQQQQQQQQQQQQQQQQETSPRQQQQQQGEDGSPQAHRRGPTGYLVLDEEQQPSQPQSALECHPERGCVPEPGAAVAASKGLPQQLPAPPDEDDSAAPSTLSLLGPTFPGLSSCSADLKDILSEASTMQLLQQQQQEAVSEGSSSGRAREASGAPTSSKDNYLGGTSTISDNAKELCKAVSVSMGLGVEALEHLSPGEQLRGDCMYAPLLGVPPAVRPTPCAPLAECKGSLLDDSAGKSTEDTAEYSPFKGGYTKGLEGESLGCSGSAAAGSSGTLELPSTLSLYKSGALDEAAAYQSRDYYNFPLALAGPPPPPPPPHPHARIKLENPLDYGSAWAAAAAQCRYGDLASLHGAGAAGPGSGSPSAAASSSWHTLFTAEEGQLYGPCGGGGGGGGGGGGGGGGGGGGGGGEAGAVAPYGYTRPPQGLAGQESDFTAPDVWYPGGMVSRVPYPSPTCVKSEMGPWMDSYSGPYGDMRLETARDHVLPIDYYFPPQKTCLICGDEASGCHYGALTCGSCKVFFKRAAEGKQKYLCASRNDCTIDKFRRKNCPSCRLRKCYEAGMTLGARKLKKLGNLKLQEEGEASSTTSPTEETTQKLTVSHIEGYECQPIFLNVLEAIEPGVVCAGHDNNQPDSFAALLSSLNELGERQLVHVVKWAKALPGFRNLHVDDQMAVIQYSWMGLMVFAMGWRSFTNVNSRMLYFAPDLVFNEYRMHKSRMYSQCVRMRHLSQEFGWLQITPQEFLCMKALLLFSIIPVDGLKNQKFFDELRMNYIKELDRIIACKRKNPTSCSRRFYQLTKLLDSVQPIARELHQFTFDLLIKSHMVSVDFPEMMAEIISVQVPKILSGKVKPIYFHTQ
# Glucocorticoid receptor (Homo sapiens), sequence (P04150 whole entry, looked up): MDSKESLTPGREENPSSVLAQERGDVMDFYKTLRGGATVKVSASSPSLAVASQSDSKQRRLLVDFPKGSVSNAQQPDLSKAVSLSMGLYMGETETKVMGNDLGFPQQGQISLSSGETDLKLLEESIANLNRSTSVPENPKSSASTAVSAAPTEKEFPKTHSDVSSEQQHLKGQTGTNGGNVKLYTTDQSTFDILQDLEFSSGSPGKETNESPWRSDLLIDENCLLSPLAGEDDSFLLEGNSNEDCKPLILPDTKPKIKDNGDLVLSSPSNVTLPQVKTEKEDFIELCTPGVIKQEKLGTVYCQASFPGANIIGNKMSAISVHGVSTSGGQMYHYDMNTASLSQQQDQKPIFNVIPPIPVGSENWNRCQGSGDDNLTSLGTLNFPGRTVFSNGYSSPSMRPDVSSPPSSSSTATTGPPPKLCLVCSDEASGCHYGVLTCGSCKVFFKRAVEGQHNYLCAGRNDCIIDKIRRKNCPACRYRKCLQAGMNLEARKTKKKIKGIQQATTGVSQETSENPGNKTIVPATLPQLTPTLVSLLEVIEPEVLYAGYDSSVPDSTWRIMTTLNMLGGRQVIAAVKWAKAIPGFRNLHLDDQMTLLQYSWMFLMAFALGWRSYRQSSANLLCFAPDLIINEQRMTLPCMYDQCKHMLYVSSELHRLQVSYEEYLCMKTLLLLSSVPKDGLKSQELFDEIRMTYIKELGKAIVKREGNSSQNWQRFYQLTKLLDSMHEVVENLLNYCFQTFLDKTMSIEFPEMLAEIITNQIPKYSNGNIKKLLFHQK
Compound,Potency [1],Potency [2],Potency [3],Potency [4],Potency [5],outcome [6],Potency [7],outcome [8],Potency [9],Potency [10],Potency [11],Potency [12],Potency [13],Potency [14],Potency [15],Potency [16],Potency [17],Potency [18],Potency [19],Potency [20]
NC(=O)OC[C@@H]1[C@H](NC(=O)/C(=N\OCC(=O)O)c2csc(N)n2)C(=O)N1S(=O)(=O)O,inactive,inactive,inactive,inactive,inactive,inactive,inactive,inactive,inactive,inactive,inactive,inactive,inactive,inactive,–,–,–,–,–,–
CN(CC(=O)N1CCOCC1)Cc1c(Cl)cccc1NC(=O)c1ccccc1,inactive,inactive,inactive,inactive,inactive,inactive,inactive,inactive,inactive,inactive,inactive,–,inactive,inactive,23.7 µM (active),–,–,–,–,–
COc1ccc(C[C@@H](C)NC[C@H](O)c2ccc(O)c(NC=O)c2)cc1,inactive,inactive,inactive,inactive,inactive,inactive,inactive,inactive,inactive,inactive,inactive,–,inactive,inactive,29.8 µM (active),–,–,–,–,–
Cc1ncc(C[n+]2csc(CCOP(=O)(O)OP(=O)(O)O)c2C)c(N)n1,inactive,inactive,inactive,inactive,inactive,inactive,inactive,inactive,inactive,inactive,inactive,inactive,inactive,inactive,–,inactive,inactive,inactive,inactive,inactive
Cc1cccc(C)c1NC(=O)NC1=CCCN1C,inactive,inactive,inactive,inactive,inactive,inactive,inactive,inactive,inactive,inactive,inactive,inactive,inactive,inactive,–,–,inactive,inactive,inactive,inactive
O=C(O)[C@H](CC(=O)N1C[C@H]2CCCC[C@H]2C1)Cc1ccccc1,inactive,inactive,inactive,inactive,inactive,inactive,inactive,inactive,inactive,inactive,inactive,inactive,inactive,inactive,–,–,–,–,–,–
CN1CCN2c3ncccc3Cc3ccccc3C2C1 (stereo not drawn),inactive,inactive,inactive,inactive,inactive,inactive,inactive,inactive,inactive,inactive,inactive,–,–,inactive,–,inactive,–,–,–,–
CC1CCC(NC(=O)N(CCCl)N=O)CC1 (stereo not drawn),inactive,inactive,inactive,inactive,inactive,inactive,inactive,inactive,inactive,–,inactive,inactive,inactive,inactive,inactive,inactive,–,–,–,–
CC(C)(CO)[C@@H](O)C(=O)NCCC(=O)NCCSSCCNC(=O)CCNC(=O)[C@H](O)C(C)(C)CO,inactive,inactive,inactive,inactive,inactive,inactive,inactive,inactive,inactive,inactive,inactive,–,–,inactive,–,–,–,–,–,–
CC[C@@]1(O)C[C@H](O[C@H]2C[C@H](N(C)C)[C@H](O[C@H]3C[C@H](O)[C@H](O[C@H]4CCC(=O)[C@H](C)O4)[C@H](C)O3)[C@H](C)O2)c2c(cc3c(c2O)C(=O)c2c(O)cccc2C3=O)[C@H]1C(=O)OC,inactive,inactive,inactive,inactive,inactive,inactive,inactive,inactive,10.7 µM [inconclusive] (active),–,2.39 µM (active),0.0422 µM (active),–,–,0.0531 µM (active),0.0531 µM (active),–,–,–,–
CCCCCCCCCCCCCCCC(=O)OC[C@@H](COP(=O)([O-])OCC[N+](C)(C)C)OC(=O)CCCCCCCCCCCCCCC,inactive,inactive,inactive,inactive,inactive,inactive,inactive,inactive,inactive,inactive,–,inactive,inactive,–,–,–,inactive,inactive,inactive,inactive
CO[C@H]1C=CO[C@@]2(C)Oc3c(C)c(O)c4c(O)c(c(/C=N/N5CCN(C6CCCC6)CC5)c(O)c4c3C2=O)NC(=O)/C(C)=C\C=C[C@H](C)[C@H](O)[C@@H](C)[C@@H](O)[C@@H](C)[C@H](OC(C)=O)[C@@H]1C,inactive,inactive,inactive,inactive,inactive,inactive,inactive,inactive,inactive,21.3 µM (active),–,4.22 µM (active),inactive,23.7 µM (active),3.35 µM (active),–,–,–,–,–
C=CC1=C(C)C2=CC3=NC(=C(CC(=O)[O-])C4=NC(=C(C)C4=C([O-])[O-])C=c4[n-]c(c(C)c4CC)=CC1=N2)C(CCC(=O)[O-])C3C.[Cu+2].[Na+].[Na+].[Na+] (stereo not drawn),inactive,inactive,inactive,inactive,inactive,inactive,inactive,inactive,inactive,–,inactive,29.8 µM (active),inactive,22.1 µM (active),29.8 µM (active),23.7 µM (active),–,–,–,–
COC(=O)C1=C(C)NC(C)=C(C(=O)O[C@H]2CCN(Cc3ccccc3)C2)[C@H]1c1cccc([N+](=O)[O-])c1,inactive,inactive,inactive,inactive,inactive,inactive,inactive,inactive,inactive,–,inactive,13.3 µM (active),inactive,–,10.6 µM (active),18.8 µM (active),26.8 µM (active),inactive,inactive,–
O=[N+]([O-])c1c(Cl)cccc1-c1c[nH]cc1Cl,inactive,inactive,inactive,inactive,inactive,inactive,inactive,inactive,inactive,21.3 µM (active),–,26.6 µM (active),inactive,inactive,18.8 µM (active),23.7 µM (active),–,–,–,–
